Keap1-Nrf2 PPI = Keap1-Nrf2 protein-protein interaction inhibitors, primary screen, biochemical, fluorescence polarization, single point. Keap1 Kelch-Nrf2 peptide fluorescence polarization, 1536-well. inhibition, % at 9.4 µM. 0.15% of 340,000 active. AID 504523, 2011; in the data active = inhibition above about 12%;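 also: human Keap1 Kelch domain with fluorescein labeled Nrf2 9mer peptide probe; higher means more block of Keap1 binding to Nrf2 peptide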
Cardiac RTF inh = cardiac RTF calcium sensitivity inhibitors, primary screen, biochemical, IANBD-TnC fluorescence, EC70 calcium; IANBD-labeled cardiac RTF, Ca2+ fluorescence; inhibition, % at 7.15 µM; Troponin I, cardiac muscle (Homo sapiens) + Troponin T, cardiac muscle (Homo sapiens) + …; 0.12% of 340,000 active;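 active = inhibition above the mean inhibition of all tested compounds plus 3 SD, cut at about 17% in these data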;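 also: assay run at fixed EC70 calcium of 1.6 mM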
cardiac RTF act = cardiac RTF calcium sensitivity activators, primary screen, biochemical, IANBD-TnC fluorescence, EC20 calcium; AID 493008, 2010; Troponin I, cardiac muscle (Homo sapiens) + Troponin T, cardiac muscle (Homo sapiens) + …; 0.24% of 340,000 active; IANBD-labeled TnC RTF fluorescence at EC20 calcium; 0% EC20 calcium, 100% full calcium; activation, % at 7.2 µM;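 active = activation above the mean over all tested compounds plus 3 SD, cut at about 30% in these data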;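 also: rise in fluorescence read as greater calcium sensitivity of cardiac thin filaments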
LANA-H2A inh = blockers of LANA interaction with H2A/H2B – biochemical, FP readout, HTS, primary screen; Protein LANA1 (Human herpesvirus 8 type P (isolate GK18)), Q9QR71; cell-free LANA-H2A/H2B peptide, fluorescence polarization; inhibition, % (no concentration beside the values); 0.6% of 320,000 active; in the data active = inhibition mostly above about 10%, no sharp cut-off; inactive = mostly below about 6.7%
LANA DNA inh = inhibitors of KSHV C-LANA binding to DNA, primary screen, biochemical, fluorescence polarization, FAM-LBS DNA, MBP-C-LANA, single point; inhibition, % at 9 µM; AID 504423, 2011; Kaposi's sarcoma herpesvirus LANA C-terminal domain (residues 932-1162) DNA binding; 0.078% of 340,000 active;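 active = highest replicate inhibition at or above 60% at 9 µM, even if other replicates fall short; inactive = all replicates below 60% inhibition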
Hits are given with their value; – = inactive; · = no result given; + = active, no number. Compounds with a hit are over-represented: about 0.98% of the library has one in this group of screens.

SMILES	Keap1-Nrf2 PPI	Cardiac RTF inh	cardiac RTF act	LANA-H2A inh	LANA DNA inh
CCS(=O)(=O)N1Cc2ccccc2CC1C(=O)N(C)CC(=O)Nc1ccc(F)c(F)c1F (stereo not given)	–	–	–	31.5	–
O=C(N=c1ccn(-c2nc3ccccc3nc2NS(=O)(=O)c2ccccc2)cc1)c1ccccc1Cl	–	–	–	–	–
Cn1ccnc1Sc1ccc(C(N)=O)cc1[N+](=O)[O-]	–	–	–	86	–
Cc1ccc(/C=c2/sc3nnc(-c4ccccc4Cl)n3c2=O)o1	–	–	–	–	–
COc1cc(CN2CCC(Cc3ccccc3)CC2)cc([N+](=O)[O-])c1O	–	–	–	20	–
O=[N+]([O-])c1cccc(Cn2cnc3c(=S)nc[nH]c32)c1	–	–	–	·	–
CC(=O)N(C)c1ccc(C=C2C=Cc3ccccc32)cc1	–	–	–	·	–
CCN(CC(=O)Nc1ccccc1C(F)(F)F)C(=O)c1cc(-c2ccccc2)nn1-c1ccccc1	·	–	–	–	·
Cc1cc(Oc2ccc(C)c(Cl)c2)nc(SCC(=O)c2ccccc2)n1	–	–	–	16	–
CC(C(=O)Nc1ccc(F)c(F)c1F)N(C)CCOc1ccccc1 (stereo not given)	–	–	–	11	–
O=C(NCCCN1CCOCC1)C(C(=O)c1ccccc1)n1ccccc1=O (stereo not given)	–	–	–	–	–
CCCc1cc(=O)[nH]c(SCC(=O)N2CCc3ccccc3C2)n1	–	–	–	+	–
Cc1ccc(C(=O)NN2C(=O)/C(=C/c3cccn3C)SC2=S)cc1	–	–	–	–	–
O=C(CSc1nnc(-c2cccnc2)n1-c1ccccc1)Nc1ccccc1	–	–	–	14.9	–
CCCSc1nnc(CNS(=O)(=O)c2ccc(C)cc2)n1C	–	–	–	–	–
CC(C)(C)c1cc[n+](-c2nc([O-])sc2C=O)cc1	–	–	–	–	–
CCc1ccccc1NC(=O)CCS(=O)(=O)c1ccc(Br)cc1	–	–	–	–	–
CN1/C(=C/C=N/n2cnnc2)C(C)(C)c2ccccc21	–	–	–	–	–
NC(N)=N/N=C(\N=Nc1ccccc1)c1ccc(Cl)cc1	–	–	–	·	–
Cc1ccccc1NC(=O)N1c2ccccc2CC1C (stereo not given)	–	–	–	54	–
Cc1ccc2c(c1)C(=O)N1[C@H]3c4cc(C)ccc4OC[C@@H]3[C@H](c3ccccc3)[C@]1(C)C(=O)N2	–	–	–	104	–
NC(=O)c1ccc(NC(=O)COC(=O)c2ccc(Cl)nc2)cc1	–	–	–	12	–
COc1ccc(-n2c(=S)[nH]c3cc(C(=O)Nc4cccc(C)c4)ccc3c2=O)cc1	–	–	–	–	–
Fc1ccc(Br)cc1C1C=C(c2ccc(Br)s2)Nc2ncnn21 (stereo not given)	–	–	72.9	–	–
CC(CN1CCOCC1)OC(=O)COc1ccc(F)cc1 (stereo not given)	–	–	–	–	–
SMILES	Keap1-Nrf2 PPI	Cardiac RTF inh	cardiac RTF act	LANA-H2A inh	LANA DNA inh
CS(=O)(=O)c1cccc(C(=O)Oc2ccccc2)c1	–	–	–	38	–
CC(=O)c1c(C)[nH]c(C(=O)Nc2cccc(C)n2)c1C	–	–	–	9.4	–
CCCN(CC1CC1)C(=O)COC(=O)c1[nH]c(C)c(C(=O)OCC)c1C	–	–	–	–	–
CCOC(=O)NC1(C(F)(F)F)N=C(c2ccccc2)NC1=O (stereo not given)	–	–	–	14.5	–
O=C(O)c1cc(S(=O)(=O)NCC2CCCO2)ccc1Cl (stereo not given)	–	–	–	–	–
Cc1ccnc(NS(=O)(=O)c2ccc(NS(=O)(=O)c3cc(Cl)ccc3Cl)cc2)n1	–	–	–	14	–
COc1cc(OC)cc(C(=O)N2CC(=O)Nc3ccccc32)c1	–	–	–	–	–
COc1ccc2c(COC(=O)CC3Sc4ccccc4NC3=O)cc(=O)oc2c1 (stereo not given)	–	–	–	15	–
O=C(CCCN1C(=O)/C(=C\c2cccs2)SC1=S)Nc1ccc(O)cc1C(=O)O	–	–	–	–	–
CCOC(=O)/C(C#N)=C(C)/C=C1\Sc2ccccc2N1CC	–	–	169	–	–
COc1ccc2nc(C)cc(NCc3ccc(F)cc3)c2c1	–	–	69	–	–
CCN(c1ccc(C)c(C)c1)S(=O)(=O)c1c(C)[nH]c(=O)[nH]c1=O	–	–	–	–	–
Cc1ccc(C(=O)NN2C(=O)/C(=C/c3cn(C)c4ccccc34)SC2=S)cc1	–	–	76.5	·	–
COc1ccc(CSc2nnc(C)s2)cc1F	–	–	–	+	–
CCc1cc(C(=O)c2ccccc2OC)c(N)s1	–	–	–	–	–
Cc1nonc1OCCN1CCN(c2ccccc2[N+](=O)[O-])CC1	–	–	–	23	–
CC(C)(C)C(=O)N1CCCC1C(=O)O (stereo not given)	–	–	–	28	–
O=C(CCSCc1ccc(Cl)cc1)NCCc1ccccc1	–	–	–	–	–
COc1ccc(C[C@H]2CN3C(=NC[C@H]3C)N2CCNC(=O)c2ccc(C)c(Br)c2)cc1	–	–	–	–	–
COc1ccc(N2C(=O)C(Cl)=C(Nc3ccc(OC)cc3OC)C2=O)cc1	–	–	–	–	–
COc1ccc(/C=C2\C(=O)NC(=S)N2C(=O)c2ccc(F)cc2)cc1	–	–	–	+	–
CC1CN(c2snnc2C=C2C(=O)OC(C)(C)OC2=O)CC(C)O1 (stereo not given)	–	–	–	–	–
O=C(Cc1cccs1)Nc1cc(S(=O)(=O)N2CCCCC2)ccc1Cl	–	–	–	82	–
O=C(Cc1cccc(NC(=O)C2CCCN(C(=O)CCc3ccccc3)C2)c1)Nc1ccc(C(=O)N2CCCCC2)cc1 (stereo not given)	–	–	–	·	–
CC1(C)CNC(=O)c2sc(NC(=O)c3ccccc3)nc2C1	–	–	–	18	–
COc1ccc(/C=C2\OC(=S)N(C)C2=O)cc1	–	–	–	–	–
Cc1cccc(N2CCN(C(=O)Cn3nc(Cc4ccncc4)c4ccccc4c3=O)CC2)c1C	–	–	–	–	–
CN(C(=O)c1cccc(NC(=O)Cc2ccc(NC(=O)C3CCCN(C(=O)c4ccccc4)C3)cc2)c1)C1CCCC1 (stereo not given)	–	–	–	·	–
Clc1ccccc1-c1nc2nc3ccccc3nc2n1-c1ccc2c(c1)OCO2	–	–	–	·	–

Screens as filed in PubChem.
